GPR7 antagonist = human neuropeptides B/W receptor 1 antagonism; GPR7-expressing cells, fluorescence antagonist assay; P48145; actives 1.1% (n = 290,000); inhibition, % at 4.4 µM; AID 1861; in the data active = inhibition above about 16%, passing the limit was not always enough;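 note: cells stimulated with the agonist NPW; 0% = agonist with vehicle and 100% = vehicle without agonist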
ANO1 activ = mouse TMEM16A channel activation, primary screen; HEK293 TMEM16A/YFP-H148Q/I152L, iodide quench fluorescence; active compounds read low; actives 0.3% (n = 340,000); B-score at 10 µM; AID 623877;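 active = fluorescence-ratio B-score plate-corrected deviation score at least 3 library SD below zero, with starting fluorescence score within 5 deviations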;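 note: channel opened by trigger with iodide after compound preincubation; score built on the fluorescence ratio of max minus min over baseline; more negative score means more quench and so TMEM16A activation or potentiation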
ANO1 block = mouse TMEM16A channel inhibition, primary screen. Q8BHY3. HEK293 TMEM16A/YFP iodide influx fluorescence, ionomycin. normalized B-score (activity score, 25-100; higher = stronger inhibition) at 10 µM. actives 1.2% (n = 310,000);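 active = ratio plate-corrected score three or more library SD toward inhibition, starting fluorescence score within five deviations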;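 note: score derived from kinetic fluorescence span divided by baseline fluorescence per well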
CHT inh = human CHT choline transport inhibition. Q9GZV3. CHT-expressing cells, membrane potential dye, choline response; active compounds read low. B-score at 10 µM. actives 0.86% (n = 310,000). AID 488975;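 active = B-score over 3 SD under the library average, and starting fluorescence ratio not unusually high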;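 note: choline stimulus applied at its EC90 after an EC20 pre-addition; B-score computed on integrated fluorescence ratio after choline addition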
CHT allo act = allosterically activates the human high affinity choline transporter | CHT-expressing cells, membrane potential dye, choline EC20; active compounds read high; LV-AA mutant CHT in HEK293 cells | actives 0.49% (n = 310,000) | Q9GZV3 | B-score at 10 µM;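 active = initial fluorescence not abnormally high and integrated response B-score, plate-corrected, over 3 SD above library mean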
Kir21 inh = inhibitors of mouse Kir2.1 inward-rectifier potassium channel; P35561; HEK293-Kir2.1, FluxOR thallium flux fluorescence; active compounds read low; B-score at 10 µM; actives 0.85% (n = 310,000);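 active = fluorescence ratio B-score at or below minus 3 SD of library scores, with starting-brightness B-score within 2 SD, cut at about -4.2 in these data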;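 note: channel flux triggered by added potassium and thallium sulfate stimulus; B-score of peak minus minimum fluorescence over baseline after thallium stimulus; more negative B-score means stronger Kir2.1 block with less thallium influx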
Target sequence (P35561 whole entry, looked up): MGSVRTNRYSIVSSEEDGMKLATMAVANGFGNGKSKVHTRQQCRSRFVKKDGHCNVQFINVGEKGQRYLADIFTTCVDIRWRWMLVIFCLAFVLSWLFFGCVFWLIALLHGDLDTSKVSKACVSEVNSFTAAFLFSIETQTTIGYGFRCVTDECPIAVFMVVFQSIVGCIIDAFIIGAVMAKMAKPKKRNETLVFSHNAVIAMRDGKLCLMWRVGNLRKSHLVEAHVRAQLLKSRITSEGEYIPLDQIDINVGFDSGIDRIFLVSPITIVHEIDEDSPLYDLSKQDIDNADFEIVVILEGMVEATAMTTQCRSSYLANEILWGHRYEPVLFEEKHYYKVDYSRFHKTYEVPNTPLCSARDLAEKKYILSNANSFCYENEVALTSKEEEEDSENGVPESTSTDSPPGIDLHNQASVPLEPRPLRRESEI
GPR7 antag cf = human GPR7 antagonism, confirmation assay. inhibition, % at 4.4 µM. GPR7-expressing cells, calcium fluorescence antagonist mode. actives 52% (n = 2,400). shares compounds with GPR7 antagonist; in the data active = inhibition above about 24%;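 note: stimulated with the GPR7 agonist NPW; 0% = agonist plus vehicle and 100% = vehicle alone without agonist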
MCHR1 antag = counter-screen for GPR7 antagonists: antagonists of human MCHR1; shares compounds with GPR7 antagonist; MCHR1-expressing cells, fluorescence antagonist assay; inhibition, % at 4.4 µM; actives 62% (n = 2,400); AID 2148; in the data active = inhibition above about 22%;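 note: 0% = vehicle with agonist and 100% = vehicle without agonist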
Starred values were filed as active, the others as inactive; i = inactive; / = no result given. In the library only some 3.7% were active in any assay of this set; here they are far more common.

SMILES | GPR7 antagonist | ANO1 activ | ANO1 block | CHT inh | CHT allo act | Kir21 inh | GPR7 antag cf | MCHR1 antag
O=C(COC(=O)c1ccc(S(=O)(=O)N2CCOCC2)cc1)Nc1ccccc1OC(F)F | / | i | / | / | / | / | / | /
N#Cc1c(NC(=S)NC(=O)c2ccccc2)sc2c1CCN(CCc1ccccc1)C2 | 17 | / | i | i | i | -2.1 | / | /
CCOc1cc(CNCCO)cc(Br)c1OCc1ccc(Cl)cc1 | 54* | i | i | i | i | -18* | 70* | 78*
COc1ccc(C(CNC(=O)c2cccc(NS(=O)(=O)c3ccccc3)c2)N(C)C)cc1 (stereo not given) | -7 | i | i | i | i | -0.05 | / | /
C[C@H](NC(=O)C1CCN(S(=O)(=O)c2ccccc2)CC1)C(=O)NCc1ccc(Cl)c(Cl)c1 | 12 | i | i | i | i | -0.52 | / | /
CCN1CCN(c2cc(C)c3cc(NC(=S)NCCCOC)ccc3n2)CC1 | -23 | i | i | i | i | 0.17 | / | /
CSc1ccccc1NC(=O)CN(C)CC(=O)NCc1ccccc1 | -11 | i | i | i | i | -0.09 | / | /
CCCCCCOC(=O)C[N+](C)(C)CCOC1CC2CCC1(C)C2(C)C (stereo not given) | 32* | i | i | i | 8.5* | -7.7* | 65* | 63*
COC(=O)C1=C(C)N(Cc2ccccc2)C(=NCc2cccc(C(F)(F)F)c2)N[C@H]1c1cccc(F)c1 | 38* | i | i | i | i | -5.6* | 70* | 71*
Cc1cc(-c2ccccc2)n2nc(N)nc2n1 | -12 | i | i | i | i | -0.05 | / | /
CN(C(=O)COc1cc(=O)n(C)c2ccccc12)c1cccc(Cl)c1 | 13 | i | i | i | i | 0.48 | / | /
COc1cccc(CNCCc2c[nH]c3ccccc23)c1OCc1ccc(F)cc1 | 25* | i | i | i | i | -12* | 46* | 65*
O=c1[nH]c2cc3c(cc2cc1CN(Cc1ccco1)C(=S)NCCCN1CCOCC1)OCCO3 | 100* | i | i | i | i | -1.6 | 4 | -3
C#CC[N+]1(CC#Cc2ccccc2)CCCC1 | -2 | i | i | i | i | 1.7 | / | /
Cc1nc(N2CCC(C)CC2)c2c(C)c(C(=O)Nc3ccc(C(F)(F)F)cc3)sc2n1 | -8 | i | i | i | i | 2 | / | /
COc1ccc(CN2CCC(CO)(CCOc3ccccc3)CC2)c(OC)c1C | 28* | i | i | i | i | -2.4 | 37* | 24*
COc1ccc(CN(C(=O)c2nsc(Cl)c2Cl)C(C(=O)NC2CCCCC2)c2ccc(OC)cc2)cc1 (stereo not given) | -21 | i | i | i | i | 0.03 | / | /
COc1cccc(NC(=O)Nc2nc(SC(C)(C)C)ns2)c1 | 29* | i | i | i | i | -0.82 | 60* | 72*
CN(C)CCNC(=O)c1cc2c(s1)-c1ccc(Cl)cc1SC2 | 69* | i | i | i | i | -7.8* | 93* | 93*
Cc1ccc(OCCn2c(CCCO)nc3ccccc32)cc1 | 23* | i | i | i | i | -2.2 | 11 | 7
O=[N+]([O-])c1ccc(N2CCSCC2)cc1 | 29* | i | i | i | i | -2.8 | 5 | 6
Cc1cccc(NC(=S)NC(=O)Cc2ccccc2)c1C | 24* | i | i | i | i | -0.23 | 34* | 18
O=C(CNc1ccc(Br)cc1)Nc1ccc(S(=O)(=O)N2CCCC2)cc1 | / | i | / | / | / | / | / | /
O=C(Nc1nnc(SCc2ccccn2)s1)C1CC(=O)N(c2ccc(F)cc2)C1 (stereo not given) | -2 | i | i | i | i | -0.96 | / | /
CCOC(=O)c1c(-c2ccc(-c3ccccc3)cc2)csc1NC(=O)CNCCN(C)C | 34* | i | i | i | i | -3.7 | 60* | 75*
SMILES | GPR7 antagonist | ANO1 activ | ANO1 block | CHT inh | CHT allo act | Kir21 inh | GPR7 antag cf | MCHR1 antag
Cc1c(NS(=O)(=O)c2cccc(C(=O)OCC(=O)c3ccc(Cl)cc3)c2)c(=O)n(-c2ccccc2)n1C | / | i | / | / | / | / | / | /
CCC(C)NCCOCCOc1ccc(Cl)c(C)c1C (stereo not given) | 21* | i | i | i | i | -1.4 | 24* | 25*
COc1cc(CNCCc2ccccc2F)ccc1OCc1ccc(Cl)nc1 | -1 | i | i | i | i | -5.1 | / | /
O=C(/C=C/c1ccccc1O)c1ccco1 | -4 | i | i | i | i | -3.5 | / | /
CC(Sc1ncccn1)C(=O)NC1CCCC1 (stereo not given) | / | i | / | / | / | / | / | /
CCOC(=O)C1CCCN(C(=O)c2cnn3c(C(F)(F)F)cc(-c4ccccc4)nc23)C1 (stereo not given) | 25* | i | i | i | i | -0.97 | 14 | 10
CCOC(=O)Cc1csc(NC(=O)COc2ccc3ccccc3c2)n1 | 12 | i | i | i | i | 0.05 | / | /
COCCCN1CCN(C2Cc3ccccc3Sc3ccc(Cl)cc32)CC1 (stereo not given) | 24* | i | i | i | i | -2.3 | 23 | 34*
Cc1ccnc(SCc2cc(=O)c(OC(=O)c3ccccc3)co2)n1 | -10 | i | i | i | i | -1.2 | / | /
CCn1nnc2cc(C(=O)Nc3cccc(S(=O)(=O)N(C)C)c3)ccc21 | / | i | / | / | / | / | / | /
Cc1cc(C)nc(CCNC(=O)c2cc(COc3ccccc3)on2)n1 | 27* | i | i | i | i | 0.75 | 3 | -1
CN(CCOc1ccc(Cl)cc1)CC(=O)Nc1ccc(OC(F)F)cc1 | 39* | i | i | i | i | 0.88 | 10 | 15
COc1cccc(NC(=S)NC(=O)Cc2ccc(Cl)cc2)c1 | 35* | i | i | i | i | 1.5 | 64* | 41*
CS(=O)(=O)Nc1nc2n(n1)C(c1ccc(F)cc1)CC(c1ccccc1)N2 (stereo not given) | -3 | i | i | i | i | -1.2 | / | /
COc1ccccc1/C=C/C(=O)NNC(=O)c1cccs1 | 30* | i | i | i | i | 1.9 | -3 | 4
Cc1ccc(OCC(=O)Nc2ccc(N3CCCC3)cc2)cc1C | -10 | i | i | i | i | 0.02 | / | /
CCN(CC)CC(C)CNC(=O)CC(C(=O)N1CCc2ccccc21)n1ccnc1 (stereo not given) | -7 | i | i | i | i | 1.1 | / | /
CN(C)S(=O)(=O)n1cc(/C=C(\NC(=O)c2ccccc2Cl)C(=O)N2CCCC2)c2ccccc21 | 31* | i | i | i | i | 1.2 | 10 | 34*

Assay outcomes as filed in PubChem.
